Test results from PubChem BioAssay (EPA / NIEHS).
Values joined by “and” are separate entries in the source; they are usually repeats but may differ in a detail not shown here. Equal values may be shown once. The source holds several records for some structures; these can differ, active in one and inactive in another. Active and inactive are the calls of the source. The calls were made as follows: active = hit-call score of the fitted dose curve at least 0.9, where 1 is the maximum; inactive = score below 0.9.

read-out: Interleukin-1 alpha (IL1a), IL1A (gene 3552); test: BSK_LPS_IL1a: BioMAP Diversity Plus: LPS Assay for Interleukin-1 alpha (IL1a) Biomarker Activity (AID 2283080); settings: primary human HUVEC with PBMC; actives raise or lower the signal
Description: BSK_LPS is a cell-based, multiplexed-readout assay that uses umbilical vein endothelium and peripheral blood mononuclear cells, a human vascular primary cell co-culture, with measurements taken at 24 hours after chemical dosing in a 96-well plate.BSK_LPS_IL1a is an assay component measured in the BSK_LPS assay. It measures IL-a antibody related to regulation of gene expression using ELISA technology.Data from the assay component BSK_LPS_IL1a was analyzed into 1 assay endpoint. This assay endpoint, BSK_LPS_IL1a, was analyzed with bidirectional fitting relative to DMSO as the negative control and baseline of activity. Using a type of binding reporter, gain or loss-of-signal activity can be used to understand changes in the signaling as they relate to the gene IL1A. Furthermore, this assay endpoint can be referred to as a primary readout, because this assay has produced multiple assay endpoints where this one serves a signaling function. To generalize the intended target to other relatable targets, this assay endpoint is annotated to the cytokine intended target family, where the subfamily is interleukins.
The levels of cell surface (or secreted, indicated by the prefix "s") biomarker endpoints were measured by ELISA. Overt cytotoxicity to cells in confluent adherent cultures (all systems other than the BT system) was assessed by measuring total protein levels using sulforhodamine B (SRB) staining in parallel cultures at the time of biomarker measurements, indicated as SRB endpoints. For proliferation assays for adherent cell types, individual cell types are cultured at sub-confluence and relative cell numbers quantified by SRB staining at time points optimized for each system (48 h: 3C and CASM3C systems; 72 h: BT and HDF3CGF systems; 96 h: SAg system). SRB was performed by staining cells with 0.1% SRB after fixation with 10% TCA and reading wells at 560 nm.Viability and proliferation of PBMC (T cells) was quantified by Alamar Blue reduction for the SAg and BT systems. For PBMC viability (referred to as PBMC Cytotoxicity within the assay endpoint names), cells were plated (75,000/well in a 96-well plate) and then chemical samples added for 1 h before addition of activators, SEB and TSST-1 (20 ng/mL final concentration each). Cells were incubated for 90 h. Then, Alamar Blue (20 uL/well) (Invitrogen, Cat DAL1100) was added for 6 h, and the plates were read with a fluorescence microplate reader at 546/580 nm (excitation/emission). For PBMC proliferation, cells were plated and activated as above but incubated for only 16 h prior to addition of Alamar Blue. Plates were read after 6 h.

Row | Structure (SMILES) | outcome | AC50
1 | O=C(NO)c1ccccc1 | inactive | 
2 | O=C(c1ccccc1)c1ccccc1 | inactive | 
3 | O=C1OC2(c3ccccc31)c1cc(I)c(O)c(I)c1Oc1c2cc(I)c(O)c1I |  | 9.13 µM (active)
4 | C=COC(=O)C(C)(C)CCCCCC |  | 33.6 µM (active)
5 | O=P(O)(O)CCC(F)(F)C(F)(F)C(F)(F)C(F)(F)C(F)(F)C(F)(F)F | inactive | 
6 | C=CC(C)(CCC=C(C)C)OC(C)=O (stereo not given) | inactive | 
7 | CCCCCCCCCCCC |  | 14.4 µM (active) and 29.6 µM (active)
8 | Cc1[nH]nc2c1N=C(c1ccccc1Cl)c1cc([N+](=O)[O-])ccc1N2 |  | 4.2 µM (active)
9 | O=S(=O)(O)C(F)(F)C(F)(F)C(F)(F)C(F)(F)C(F)(F)C(F)(F)C(F)(F)C(F)(F)C(F)(F)C(F)(F)F | inactive | 19.4 µM (active)
10 | O=C1c2ccc(O)c(O)c2C(=O)c2c(O)ccc(O)c21 | inactive | 
11 | CCCCC=O | inactive | 
12 | CN(Cc1cnc2nc(N)nc(N)c2n1)c1ccc(C(=O)N[C@@H](CCC(=O)O)C(=O)O)cc1 | inactive | 
13 | CCOC(=O)CN[C@@H](C(=O)N1CC[C@H]1C(=O)NCc1ccc(/C(N)=N/O)cc1)C1CCCCC1 | inactive | 
14 | COC1=CC(=O)C[C@@H](C)[C@]12Oc1c(Cl)c(OC)cc(OC)c1C2=O | inactive | 
15 | CCCCCCCCCCCCOS(=O)(=O)O | inactive | 
16 | COc1cc(OC)nc(NC(=O)NS(=O)(=O)Nc2ccccc2C(=O)N(C)C)n1 |  | 0.0637 µM (active)
17 | CCCCC(CC)C(=O)OCCOCCOCCOCCOC(=O)C(CC)CCCC (stereo not given) | inactive | 
18 | CCCCCCCCCCCCCCCCCC[N+](C)(C)Cc1ccccc1 |  | 2.71 µM (active)
19 | O=C(NCc1ncc(C(F)(F)F)cc1Cl)c1c(Cl)cccc1Cl | inactive | 

Row | Structure (SMILES) | outcome | AC50
20 | NC(=NCCCCCCN=C(N)/N=C(\N)Nc1ccc(Cl)cc1)/N=C(\N)Nc1ccc(Cl)cc1 |  | 4.94 µM (active)
21 | Cc1cccc2c1ccc1ccccc12 | inactive | 
22 | CN(C)CCOC(c1ccccc1)c1ccccc1 | inactive | 
23 | CCCCc1oc2ccccc2c1C(=O)c1cc(I)c(OCCN(CC)CC)c(I)c1 |  | 19.1 µM (active)
24 | O=C(O)CCC(F)(F)C(F)(F)C(F)(F)C(F)(F)C(F)(F)C(F)(F)F | inactive | 12.9 µM (active) and 30 µM (active)
25 | C[C@]12CC[C@@H]3c4ccc(O)cc4CC[C@H]3[C@@H]1C[C@@H](O)[C@@H]2O | inactive | 
26 | COc1cccc(O)c1 | inactive | 
27 | CC(C)(C)c1ccc(O)c(O)c1 |  | 29.3 µM (active)
28 | CCCCCc1ccc(O)cc1 |  | 31.7 µM (active)
29 | CCC(C)c1ccccc1O (stereo not given) | inactive | 
30 | O=C1NS(=O)(=O)c2ccccc21 | inactive | 
31 | CC[N+](CC)(CC)Cc1ccccc1 | inactive | 
32 | COCN(COC)c1nc(N(COC)COC)nc(N(COC)COC)n1 | inactive | 
33 | N=C(N)c1ccc(OCCCCCOc2ccc(C(=N)N)cc2)cc1 |  | 17.5 µM (active)
34 | O=C(CCCN1CCC(O)(c2ccc(Cl)cc2)CC1)c1ccc(F)cc1 | inactive | 
35 | Cc1ccc(C(=O)c2ccccc2)cc1 | inactive | 
36 | CCCCCCCCCCCCCCC | inactive | 
37 | OCC(CO)(CBr)CBr | inactive | 
38 | CN(C)c1ccc(C(=C2C=CC(=[N+](C)C)C=C2)c2ccccc2)cc1 |  | 0.00944 µM (active)
